Screening data deposited in PubChem by National Center for Advancing Translational Sciences (NCATS).
HTT cytoprotect: Huntington cell model cytoprotection by ATP luminescence. Potency, µM (titrated, usually from 56.4 µM), inactives show cytoprotection (ATP increase), usual class: activators. AID 1471. hit rate 0.14% among 230,000. PC12 HTT-Q103 induced, cytoprotection, ATP luminescence, 40 h; active = well fitted curve in the direction sought with a large enough effect; inconclusive = small, poorly fitted or top-dose-only effect, or another doubt; inactive = no such curve, though single readings can be large; an effect the other way counts as inactive or inconclusive; note: % of control where 0% means no effect; nearly all actives have a fitted effect of over 45% in size
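Readout: ATPlite luminescence (ATP level). Model: stable PC12, inducible Htt exon1 Q103-GFP. Inducer: tebufenozide, 100 nM final. Compounds: dose series. No G418 in medium.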
HPGD block: blocks human HPGD enzyme activity; purified HPGD, NADH fluorescence kinetic, PGE2 substrate; hit rate 4.3% among 150,000; Potency, µM, without a hit: top-dose activity change, negative = inhibition, hits mostly inhibitors; P15428; note: % is set by controls: 0 for no effect and ±100 for the full control effect
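NADH formation kinetics: reaction with 30 uM PGE2 and 1 mM NAD+ (final), 20 nM enzyme, Tris-HCl pH 8 with Tween 20, after 15 min compound preincubation at room temperature. Fluorescence change, last versus first of five reads.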
ALDH1A1 inh: inhibitors of human aldehyde dehydrogenase 1A1; hit rate 7.3% among 220,000; AID 1030; Purified ALDH1A1, NADH fluorescence, propionaldehyde substrate; P00352; Potency, µM (series often up to 75.3 µM), without a hit: top-dose activity, negative = inhibition, most hits filed as inhibitors;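 note: plate controls were no enzyme wells and a reference inhibitor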
Target sequence (P00352 whole entry, looked up): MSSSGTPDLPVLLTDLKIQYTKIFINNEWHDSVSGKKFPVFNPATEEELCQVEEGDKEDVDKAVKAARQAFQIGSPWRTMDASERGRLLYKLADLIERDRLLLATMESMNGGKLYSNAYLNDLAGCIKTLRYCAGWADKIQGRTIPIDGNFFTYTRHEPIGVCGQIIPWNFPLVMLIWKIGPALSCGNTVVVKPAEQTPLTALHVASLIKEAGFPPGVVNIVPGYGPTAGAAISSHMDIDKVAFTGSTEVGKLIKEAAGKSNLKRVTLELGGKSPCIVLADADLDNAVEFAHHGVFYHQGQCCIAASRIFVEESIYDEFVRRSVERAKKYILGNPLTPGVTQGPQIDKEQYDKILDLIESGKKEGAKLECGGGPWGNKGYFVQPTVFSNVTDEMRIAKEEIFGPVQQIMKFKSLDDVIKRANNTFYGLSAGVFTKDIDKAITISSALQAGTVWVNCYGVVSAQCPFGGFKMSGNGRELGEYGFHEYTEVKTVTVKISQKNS
LMNA splice mod: LMNA splicing modulation; Potency, µM (doses to about 46.1 µM), for inactives: top-dose ratio change, negative = inhibition, usual class: inhibitors; hit rate 0.01% among 200,000; HeLa LMNA splicing GFP/RFP minigene ratio, 48 h; active = well fitted inhibition curve with a large enough effect in the signal ratio, with a control signal flat, not every such curve was filed as active; inconclusive = small, poorly fitted or top-dose-only effect, or effect the other way, or a change in a side signal; the % refers to the signal ratio; note: % is set by controls: 0 for no effect and ±100 for the full control effect
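S3 HeLa stable clones carrying a lamin A-EGFP splicing minigene plus DsRed2 were seeded at 600 cells/well in Opti-MEM with 2% FBS, pin-dosed and incubated 48 h at 37°C. Acumen cytometry (488 nm) gave the GFP/RFP total-intensity ratio.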
HttQ103 aggreg: inhibitors of mutant huntingtin aggregate formation in PC12 cells; PC12 HttQ103-GFP aggregates, Acumen cytometry, 40 h; Potency, µM (top dose mostly 46.1 µM), without a hit: at the highest dose activity change, negative = inhibition, actives largely listed as inhibitors; hit rate 1.1% among 220,000; active = well fitted curve in the direction sought with a large enough effect; inconclusive = small, poorly fitted or top-dose-only effect, or another doubt; inactive = no such curve, though single readings can be large; an effect the other way counts as inactive or inconclusive; note: % is set by controls: 0 for no effect and ±100 for the full control effect; nearly all actives have a fitted effect of over 60% in size
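Huntingtin Q103 exon 1–GFP aggregates in induced PC12 cells (100 nM tebufenozide) were quantified by cytometry from lysates, with compounds dosed in titration.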
* = called active by the depositor; ? = inconclusive; · = no result given; ! = a repeat was not active; [ ] = remark or other dose. Most compounds without a hit are left out; they make up all but 8.8% or so of the library. Unless noted, calls come from the whole dose curve; as a rule, active = well fitted inhibition curve with a large enough effect (not every such curve was filed as active); inconclusive = small, poorly fitted or top-dose-only effect, or another doubt; inactive = no such curve, though single readings can be large or run the other way. Potency is the fitted concentration of half-maximal effect.

SMILES	HTT cytoprotect	HPGD block	ALDH1A1 inh	LMNA splice mod	HttQ103 aggreg
COc1cc(NC(=S)NC2CC2)c(OC)cc1Cl	-5%[10 µM]	-5%	?	14%	20µM*
c1ccc(-c2ccc(-c3ccccn3)nn2)nc1	-125%[0.074 µM]	25µM*	20µM*	?	?
CC1=C(C(=O)OC(C)C)C(c2cccc([N+](=O)[O-])c2)n2c(cc(=O)[nH]c2=S)N1 (configuration not stated)	·	28µM*	8%	?	-14%
Cc1noc(C)c1CSc1ccccc1C(=O)Nc1nccs1	5%	-12%	19µM*	?	14%
CCOc1ccc(NC(=O)CSc2nc3c([nH]c4ccccc43)c(=O)n2-c2cc(C)cc(C)c2)cc1	·	·	·	19%[46 µM]	·
Cc1ccc(-n2ncc(C(=O)N3CCC(c4ccccc4)C3)c2C2CCN(C(=O)OC(C)(C)C)CC2)cc1 (configuration not stated)	·	·	·	-2%[46 µM]	·
CN(C(=O)c1cccn(Cc2ccccc2)c1=O)c1ccccc1	-17%	·	-3%	·	14%
O=C(NCc1cccnc1)c1cc(S(=O)(=O)N2CCCCC2)ccc1Cl	-11%	-7%	20µM*	-9%	-17%
Cc1ccc(N/C(N)=N/c2nc3c(c(=O)[nH]2)CCCC3)c(C)c1	13%	-28%	-5%	4%	8%
O=C1C2CC=C(Cl)CC2C(=O)N1CCCCCCN1C(=O)C2CC=C(Cl)CC2C1=O (configuration not stated)	-11%	16µM*	22µM*	-10%	-4%
COC(=O)c1ccc(NS(=O)(=O)c2cccc3cccnc23)cc1	8%	-7%	17%	-7%	13%
CC(=O)C1=C(C)N(c2ccccc2)C(=O)C1(NS(=O)(=O)c1ccc(N)cc1)C(F)(F)F (configuration not stated)	·	·	5%	-19%[46 µM]	?
Cc1ccccc1N1C(=O)C2ON(c3ccccc3)C(c3cccnc3)C2C1=O (configuration not stated)	-7%	-8%	-9%	-6%	-23%
CCN(C(=O)Nc1cn(CC(C)C)c(=O)c2ccccc12)c1cc(C)ccc1C	·	·	·	-2%[46 µM]	·
CCOC(=O)c1sc(N)c(C(=O)Nc2ccccc2OC)c1C	-97%	·	4.5µM*	-10%[9.22 µM]	?
CCOc1ccc2ncc(S(=O)(=O)c3ccc(C)cc3)c(N3CCC4(CC3)OCCO4)c2c1	-6%[10 µM]	·	3.2µM*	?	?
CCCC(=O)Nc1cc(-c2nn(C)c(=O)c3ccccc23)ccc1N1CCOCC1	24%	-13%	28µM*	9%	17%[9.22 µM]
COc1ccc(CN(C(=O)Cn2nnc(-c3ccc(C)o3)n2)C(C(=O)NCC2CCCO2)c2ccco2)cc1 (configuration not stated)	-46%[10 µM]	·	6%	?	-28%[9.22 µM]
CC(C)Cc1csc(NC(=O)c2ccccc2Cl)c1C(=O)O	-15%[10 µM]	14µM*	?	?	2%
Cc1nc2ccccc2n1/N=C/c1ccc([N+](=O)[O-])s1	2%[10 µM]	-4%	?	?	5µM*
COC(=O)[C@@]1(Cc2ccc(OC)cc2)[C@H]2c3cc(C(=O)N(C)C)n(CCO)c3C[C@H]2CN1C(=O)c1ccccc1	-6%	-7%	-7%	·	·
O=C(Cc1ccccc1)NCC(=O)OCC(=O)c1ccc([N+](=O)[O-])cc1	-6%[0.074 µM]	-2%	1.4µM*	-1%	-10%
CCOC(=O)C1=C(CC)Nc2ccccc2N=C1NC(=O)c1ccc(S(=O)(=O)N2CCOCC2)cc1	-14%	·	14µM*	·	-12%
COc1ccc(NC(=S)Nn2cnnc2)cc1OC	-11%	·	4µM*	14%[46 µM]	-16%
Cc1cccc(N2C(=O)CC(N3CCN(c4cccc(C(F)(F)F)c4)CC3)C2=O)c1 (configuration not stated)	-4%	-20%	28µM*	-6%	-10%
SMILES	HTT cytoprotect	HPGD block	ALDH1A1 inh	LMNA splice mod	HttQ103 aggreg
COCCNC(=O)c1onc(CCl)c1C(=O)OC	-34%	-16%	28µM*	-7%	?
Cc1ccc(F)cc1CNC(=O)c1cc(COc2ccc3ncccc3c2)on1	-2%	·	-3%	·	13µM*
O=[N+]([O-])c1cc(S(=O)(=O)NCCN2CCOCC2)ccc1Sc1nnnn1-c1ccccc1	24%[10 µM]	-8%	14µM*	?	4.5µM*
O=C1CCCC=C1[C@@H](O)CCOC(c1ccccc1)(c1ccccc1)c1ccccc1	1%	-10%	7%	·	·
Cn1cc(C2=C(c3ccc(Cl)cc3Cl)C(=O)NC2=O)c2ccccc21	32µM*!	3%	-10%	?	·
C[C@@H](Cc1ccccc1)Nc1ncnc2c1ncn2[C@@H]1O[C@H](CO)[C@@H](O)[C@H]1O	-7%	·	-8%	·	·
COc1ccc(/C=C/C(=O)Nc2ccccc2C(=O)O)cc1OC	-51%	14µM*!	-3%	?	-7%
COc1cccc(-n2c(=O)c3c(C)c(C(=O)N(C)C)sc3n(Cc3ccc(F)cc3Cl)c2=O)c1	·	·	·	18%[46 µM]	·
O=C(CCn1cnc2ccccc2c1=O)NCc1ccccc1	·	·	·	14%[46 µM]	·
COc1ccc(/C=N/OC(=O)Nc2ccccc2OC)cc1	-103%	·	-1%	-18%[46 µM]	-2%
Cc1ccc(-n2c(N)c(C(N)=O)sc2=S)cc1	-41%	7.9µM*	4.5µM*	5%	-3%
CC(C)NC(=O)N1CC[C@@]2(CCCN(C(=O)c3cnccn3)C2)C1	2%	1%	13%	·	·
O=C1C2ON(c3ccccc3)C(c3cccnc3)C2C(=O)N1Cc1ccccc1 (configuration not stated)	8%	-12%	35µM*	0%	-14%
CCCCCCn1c(SCC(C)C)nc2c1c(=O)[nH]c(=O)n2C	1%[10 µM]	-16%	-1%	14%	-6%
O=C(NCc1cccc(Cl)c1)c1cc(COc2ccc3ncccc3c2)on1	-2%[10 µM]	·	?	?	-4%[9.22 µM]
CCCCCOc1ccc(CSC(=N)N)cc1[N+](=O)[O-]	-14%	1%	-4%	?	2%
c1ccc2c(c1)OCC(c1csc3ncnc(N4CCCCC4)c13)O2 (configuration not stated)	24%[10 µM]	-14%	-6%	-5%	11µM*
Cc1nc2nc[nH]c2cc1Br	-7%	-18%	-20%	6%	-6%
COc1ccc(/C=N/Nc2nc(NCc3ccco3)nc(Nc3ccc(OC)cc3)n2)cc1	3%[10 µM]	-27%	11µM*	-5%	9%
Cc1ccc(-n2c(C)cc(/C=N/Nc3ccc([N+](=O)[O-])cn3)c2C)cc1	-13%	-5%	10µM*	9%	10%
O=C(CC1Sc2ccccc2NC1=O)Nc1cccnc1 (configuration not stated)	19%[10 µM]	-6%	5%	-2%	-14%
Cc1nn(S(=O)(=O)c2ccc(C(C)(C)C)cc2)c(C)c1S(=O)(=O)N1CCCCCC1	·	·	·	13%[46 µM]	·
CCCCSc1nnc([C@H](C)NC(=O)OC(C)(C)C)o1	1%[10 µM]	-30%	22µM*	4%	1%
Cc1ccc(N2CC(NC(=O)CCCc3ccccc3)CC2=O)cc1 (configuration not stated)	·	·	·	-1%[46 µM]	·
Cc1[nH]nc(SCC(=O)N2CCCCCC2)c1[N+](=O)[O-]	-36%	·	?	0%[46 µM]	-1%[9.22 µM]
